High-throughput results: PubChem, National Center for Advancing Translational Sciences (NCATS)
FLuc counter: qHTS profiling assay for firefly luciferase inhibitor/activator using purifed enzyme and Km concentrations of substrates (counterscreen for miR-21 project); 6.9% of 360,000 active; purified FLuc, Km substrates, luminescence inhibition; Luciferin 4-monooxygenase (Photinus pyralis), P08659; Potency, µM (doses to about 57.5 µM), most hits filed as inhibitors; AID 588342, 2011; also: nearly all actives have a fitted effect of over 55% in size
Target sequence (P08659 whole entry, looked up): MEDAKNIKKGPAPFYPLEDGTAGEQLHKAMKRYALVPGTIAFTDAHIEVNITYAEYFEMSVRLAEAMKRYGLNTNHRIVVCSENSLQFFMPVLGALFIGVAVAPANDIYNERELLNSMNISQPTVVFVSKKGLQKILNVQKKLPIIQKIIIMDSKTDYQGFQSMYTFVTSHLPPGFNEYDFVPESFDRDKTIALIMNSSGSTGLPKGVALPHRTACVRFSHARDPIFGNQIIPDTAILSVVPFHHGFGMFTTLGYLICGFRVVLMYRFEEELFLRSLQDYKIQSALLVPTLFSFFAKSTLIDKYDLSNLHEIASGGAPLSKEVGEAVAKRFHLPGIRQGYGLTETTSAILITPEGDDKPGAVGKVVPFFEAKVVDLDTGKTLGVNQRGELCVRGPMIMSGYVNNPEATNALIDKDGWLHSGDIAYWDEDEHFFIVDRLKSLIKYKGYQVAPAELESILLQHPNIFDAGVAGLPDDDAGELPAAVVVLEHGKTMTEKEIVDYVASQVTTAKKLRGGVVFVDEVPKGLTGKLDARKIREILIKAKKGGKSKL
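Purified P. pyralis luciferase (10nM final) with 10uM D-luciferin and 10uM ATP (Km levels) in 50mM Tris acetate pH 7.5, 10mM Mg acetate, 0.01% Tween-20, 0.05% BSA; qHTS 6-point titration, ~60 µM downward; luminescence read.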
Rab9 promoter act: qHTS Assay for Rab9 Promoter Activators; Huh7 Rab9 promoter-luciferase reporter, luminescence, 24 h; Potency, µM (titrated, usually from 9.22 µM), usual class: activators; 2.8% of 320,000 active; also: nearly all actives have a fitted effect of over 60% in size
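Measured in stably transfected Huh7 cells bearing a Rab9 promoter–luciferase construct: 24 h compound treatment at 37 °C, followed by luminescence detection.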
NPC1 promoter act: qHTS Assay for NPC1 Promoter Activators | Huh7 NPC1 promoter luciferase reporter, 24 h | Potency, µM (top dose mostly 9.22 µM), hits mostly activators | 2.4% of 320,000 active; also: nearly all actives have a fitted effect of over 60% in size
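Huh7 cells stably carrying NPC1 promoter–luciferase, plated in Opti-MEM with 10% FBS for 2 h, were exposed to compound in DMSO for 24 h at 37 °C; luciferase reagent was added for 10 min and luminescence read.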
ELG1 genotoxic: qHTS screen for small molecules that induce genotoxicity in human embryonic kidney (HEK293T) cells expressing luciferase-tagged ELG1 | Potency, µM (top dose mostly 46 µM), actives largely listed as activators | HEK293T ELG1-luciferase reporter, luminescence, 16 h | 1.3% of 330,000 active | AID 504466, 2011; also: nearly all actives have a fitted effect of over 60% in size
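Luminescence read-out: rising ELG1-luciferase signal, reflecting elevated ELG1 protein under genetic stress, flags genotoxic compounds. Cells were treated for 16 hr at 37 °C before ONE-Glo detection.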
SMN2 splice enh: qHTS Assay for Enhancers of SMN2 Splice Variant Expression; HEK293 SMN2-luciferase splicing reporter, luminescence, 30-36 h; Potency, µM (highest dose often 46.1 µM), actives largely listed as activators; 2.8% of 210,000 active; AID 1458, 2008; also: nearly all actives have a fitted effect of over 55% in size
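HEK293 cells carry an SMN2 minigene-luciferase reporter in which exon 7 inclusion puts luciferase in frame. Cells were seeded at 2000 cells/well, attached for 10-12 hours, then exposed to compounds for 30-36 hours at 37C before ONE-Glo luminescence.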
Hits are given with their value; n = inactive; u = inconclusive; x = no result given; [ ] = remark or other dose. Most compounds without a hit are left out; they make up all but 7.5% or so of the library. Calls follow the shape of the dose curve; as a rule, active = well fitted curve in the direction sought with a large enough effect; inconclusive = small, poorly fitted or top-dose-only effect, or another doubt; inactive = no such curve, though single readings can be large; an effect the other way counts as inactive or inconclusive.

SMILES	FLuc counter	Rab9 promoter act	NPC1 promoter act	ELG1 genotoxic	SMN2 splice enh
Cc1cccc(-c2nnc(-c3ccc(N)cc3)o2)c1	3.38µM	2.82µM	u	u	4.47µM
COc1ccc(C(=O)/C=C/c2ccc(N(C)C)cc2)c(OC)c1	10.7µM	n	n	u	x
O=C(CN1CCN(Cc2ccc(Cl)cc2)CC1)N/N=C/c1c[nH]c2ccccc12	n	n	n	n	n
NS(=O)(=O)c1cccc(NC(=O)/C=C/c2cccs2)c1	7.6µM	u	u	n	u
C/C(=N\OC(=O)c1ccc(Br)cc1)c1ccccn1	0.536µM	n	n	n	n
CC(=O)c1cccc(NC(=O)c2cc3nc(C)cc(C)n3n2)c1	7.6µM	2µM	u	8.2µM	13µM
O=C(O)c1cccc(S(=O)(=O)Nc2cccc3ccccc23)c1	24µM	n	n	n	x
O=C(COC(=O)C1CC1)c1c[nH]c2ccccc12	12µM	u	u	u	u
CCN(CC(=O)Nc1ccc(OC)c(OC)c1)S(=O)(=O)c1ccc(C)cc1	n	n	n	n	n
CC(=O)Oc1ccc(/C=C2\N=C(C3CCCCC3)OC2=O)cc1	16.9µM	n	n	n	n
CCOC(=O)N/N=C\c1ccc(OC(=O)c2ccc3c(c2)OCO3)cc1	15.1µM	n	n	n	n
Cn1cc(C(=O)c2ccc(Cl)cc2Cl)cc1C=O	n	n	n	n	n
Cn1ccc(C(=O)N/N=C/c2c[nH]c3ccccc23)n1	15µM	u	u	u	x
Cc1ccccc1NC(=O)CC(=O)Nc1ccccc1C	n	n	n	n	x
OC[C@@H]1O[C@@H](O)[C@H](N=Cc2ccc3c(c2)OCO3)[C@@H](O)[C@@H]1O	x	x	x	x	n[9.22 µM]
CCn1nc2cc(C(=O)NCCc3cccs3)ccc2c1OC	6.75µM	1.12µM	2.51µM	u	u
COc1ccc(C(=O)Nc2cc(NC(=O)c3ccco3)ccc2OC)cc1Cl	n	x	x	x	n
COc1cccc(-c2ocnc2C(=O)Nc2ccc3c(c2)CCC3)c1	19µM	n	n	n	x
COCCNC(=O)c1c(C)cc(C)cc1C	n	n	n	n	n
CCN(c1ccccc1)S(=O)(=O)c1nnc(NC(=O)c2ccccc2)s1	2.4µM	x	x	x	x
COc1cccc(NC(=O)CSc2nnc(-c3ccc(C)cc3)o2)c1	n	u	n	10µM	16µM
O=C(Cc1c(O)c2ccccc2[nH]c1=O)NC1CCCCCC1	n	n	n	n	n
COCCCn1c(=O)/c(=C\c2ccccc2OC(F)F)s/c1=C(/C#N)C(=O)NCCOC	n	n	n	n	x
COc1cc(C(=O)NNC(=O)c2ccc3c(c2)OCCO3)cc(OC)c1OC	x	x	x	n	x
Nc1c(C(=O)Nc2ccccc2)sc2nc(-c3cccnc3)ccc12	u	n	u	n	x
SMILES	FLuc counter	Rab9 promoter act	NPC1 promoter act	ELG1 genotoxic	SMN2 splice enh
CCOc1cc(/C=N/n2c(C)nc3ccccc3c2=O)ccc1O	n	n	n	n	x
Cc1ccc2c(c1)sc(-c1ccc(N(C)C)cc1)[n+]2C	12µM	n	n	n	x
Cc1ccc(NC(=S)NNC(=O)Nc2ccccc2)cc1	2.4µM	3.2µM	u	u	13µM
Cc1nc(NC(=O)C2CCCC2)sc1Cc1ccc2c(c1)OCO2	17µM	u	n	n	u
COC(=O)CC(=O)Cc1nc(N)nc(Nc2ccc(C)c(C)c2)n1	n	n	n	n	n
Cc1cc(C(=O)N/N=C/c2ccc(O)c([N+](=O)[O-])c2)n[nH]1	u	n	n	n	n
COc1ccc(CCNC(=O)c2cccc3ccccc23)cc1OC	n	n	n	n	x
CCOC(=O)CSc1ncnc2c1cnn2-c1ccc(Cl)cc1	9.53µM	n	n	n	n
Cc1nc(SCc2cccc(C(=O)O)c2)nc2c1CCCC2	8.5µM	n	n	n	4.5µM
CC1CCn2c(nc3cc(C(=O)NCCc4ccccc4)ccc32)C1 (stereo not given)	9.5µM	x	x	x	x
Cc1nc2ccn(Cc3ccco3)c(=O)c2cc1C(=O)N1CCN(c2ccccc2)CC1	n	x	x	x	x
Cc1cc(/C=C(/C#N)c2cccc(F)c2)c(C)n1-c1cccnc1	8.49µM	u	u	5.17µM	11.2µM
O=C(Nc1nnc(-c2ccco2)s1)c1ccccc1	3µM	0.4µM	0.79µM	1.2µM	2µM
O=C(Nc1nccs1)C(Br)C(Br)c1ccccc1 (stereo not given)	4.8µM	0.5µM	1.1µM	u	x
CCOC(=O)c1sc(NC(=O)Nc2ccccc2F)nc1C	0.17µM	0.45µM	u	0.26µM	n
CN(C)c1cccc(C(=O)OCC(=O)c2ccc[nH]2)c1	11µM	1.4µM	3.2µM	u	x
Oc1ccc(Cl)cc1N=Nc1ccccc1	13µM	n	n	n	x
CCOC(=O)c1c(C)oc2c1c1c(c3ccccc32)OCN(Cc2cccnc2)C1	27µM	n	n	15µM	n
O=[N+]([O-])c1ccc(C23CC4CC(CC(O)(C4)C2)C3)cc1	11µM	1.6µM	2.8µM	n[9.26 µM]	x
CCc1ccc(C(=O)CSc2n[nH]c(C)n2)cc1	21.3µM	u	n	n	n
COc1ccccc1NS(=O)(=O)c1cccc(C(=O)N/N=C(\C)c2cccnc2)c1	n	n	n	n	x
COc1ccccc1-c1nnc(SCC(=O)N2CCOCC2)o1	u	n	n	n	8.9µM
Cc1ccc(/C=C(\C#N)C(=O)Nc2cccc(Br)c2)o1	n	x	x	x	n
CCC(=O)Nc1ccc(NC(=O)CSc2nnnn2Cc2ccccc2)cc1C	n	n	n	n	x
CCC1CCc2sc(C(=O)O)cc2C1 (stereo not given)	u	n	n	n	n
SMILES	FLuc counter	Rab9 promoter act	NPC1 promoter act	ELG1 genotoxic	SMN2 splice enh
CCOC(=O)c1[nH]c2ccc(OC)cc2c1NC(=S)N1CCN(c2ccccc2OC)CC1	n	n	n	n	n
O=C(Nc1ccccc1Cl)c1ccccc1	n	n	n	u	n
O=C(Nc1ccccc1)c1c(F)cccc1F	n	n	n	n	n
Cc1cc(=O)[nH]c2ccc(S(=O)(=O)Nc3ccccc3)cc12	n	n	n	23µM	x
Cc1cccc(NC(=O)Nc2ccc(S(=O)(=O)Nc3onc(C)c3C)cc2)c1	17µM	u	n	n	x
O=c1[nH]cnc2c1sc1nc(-c3ccccc3)c3c(c12)CCCC3	n	n	n	n	n
COc1ccc(-c2nnc(SCC(=O)Nc3cc(C)on3)o2)cc1	n	n	n	n	20µM
NC(=O)c1sc2nc3c(c(-c4ccc(Cl)cc4)c2c1N)CCCC3	n	n	n	n	n
CCCOc1ccc(-c2nnc(N)s2)cc1	7.6µM	u	u	18µM	u
CCOc1ccc(NC(=O)CSc2nnc(-c3ccco3)n2C)cc1	n	n	n	n	n
O=C(c1cccc2ccccc12)C1CCCN(C(=O)C2CCOCC2)C1 (stereo not given)	n	n	n	n	x
